From PubChem BioAssay AID602428 (Sanford-Burnham Center for Chemical Genomics, 2012)
In all, about 2,500 compounds went through this assay and about 980 (39%) were called active.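 Rule for the calls: active = mean inhibition at 5 µM reaching about 45% (limit read from the data); inactive = the rest.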 Not all results are given here.

assay: Gli-SUFU pathway antagonists, confirmation, single concentration, luciferase luminescence, Sufu-KO-LIGHT cells (AID 602428); details: Gli luciferase reporter, at 5 µM, active compounds read high;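 note: plate controls were DMSO-treated cells for no effect and wells lacking cells for full effect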

inhibition, active:
CCOC(=O)c1cnc(-n2nc(C)cc2C)nc1NNc1cc(C)nc(-c2ccccc2)n1 53.6%
C=CCNC(=S)/N=c1/ccccn1Cc1ccccc1 50.8%
COc1ccc(C(=O)NC2CCCc3c2cnn3-c2cccc(C)c2C)c(OC)n1 (stereo not given) 51.3%
COC(=O)Cc1[nH]n(-c2nc3ccccc3s2)c(=O)c1C(C)=Nc1ccc(OC)cc1 91.5%
Cc1ccc(O)c(NC(=O)COc2cc(C)ccc2C)c1 76.8%
CCOC(=O)c1ccc(NC(=O)Cn2cnc3cc(C)c(C)cc32)cc1 76.1%
COc1ccc(NS(=O)(=O)c2ccc(NC(C)=O)cc2)cc1OC 51.5%
O=C(Nc1nc2ccc([N+](=O)[O-])cc2s1)c1ccc(S(=O)(=O)N2CCCc3ccccc32)cc1 82.2%
COc1ccc(OC)c(Cc2cnc3nc(N)nc(N)c3c2C)c1 51.4%
Cc1ccc(NC(=O)CN(C)CC(=O)Nc2cccc(F)c2)cc1[N+](=O)[O-] 67.8%
Cc1ccccc1C(=O)NC(=S)Nc1ccc(N2CCN(C(=O)c3ccccc3)CC2)cc1 64.5%
O=C(O)c1ccc(N/N=C/c2ccc3ncccc3c2)cc1 61.1%
CCCOc1ccccc1C1CC(=O)Nc2cc3c(cc21)OCO3 (stereo not given) 52.9%
C=CCOc1nc2c(c(=O)n(C)c(=O)n2C)n1Cc1ccc(Cl)cc1Cl 50.9%
CSc1ncccc1C(=O)Nc1nc2ccc(F)cc2s1 79.4%
Cc1cc(C(=O)CSc2nc(N)cc(=O)[nH]2)c(C)n1-c1cccc(F)c1 55.4%
Cc1cccc2nc(CSc3nc4[nH]ncc4c(=O)n3-c3cccc(Cl)c3)cc(=O)n12 64.1%
N#CC(C#N)=CN=c1ccn(Cc2ccc(Cl)cc2Cl)cc1 50.9%
C/C(=N\Nc1ccc(Cl)nn1)c1ccccc1O 47.1%
C/C(=N\NC(=O)Cc1ccc(Cl)cc1)c1ccccn1 86.9%
CC1CC2=C(CC1/C=N/NC(N)=S)C(C)(C)CCC2 (stereo not given) 49.3%
O=C(CN1C(=O)c2ccccc2S1(=O)=O)N1CCc2ccccc21 57.7%
N#Cc1ccc(C(=O)Nc2nc(-c3cccs3)c(C(=O)C(F)(F)F)s2)cc1 66%
CCCOc1ccc(Cc2c(Cl)nc(SC)nc2NC)cc1 60.5%
COc1ccccc1C1C2=C(COC2=O)Nc2cc3c(cc21)OCO3 (stereo not given) 48.7%
CN(c1ccc2nc3ccccc3c(=O)n2n1)C1CCCCC1 79.3%
CC(=O)/C(=N\Nc1ccc(Cl)cc1Cl)Sc1cccc2cccnc12 57.7%

inhibition, inactive:
CCCC1=Nc2cc(C(=O)NCc3ccco3)ccc2Sc2ccccc21 31.8%
Cc1ccc(-c2nc(CSCC(=O)NC3CCN(Cc4ccccc4)CC3)c(C)o2)cc1 23.9%
CCCc1nc(N)nc2c1C(=O)CC(C)(C)C2 16.9%
CCn1c(SCc2ccccc2)nc2cc(OC)c(OC)cc2c1=O 25.4%
COc1ccccc1N1CCN(Cc2cc(OC)c3c(c2)OCO3)CC1 14.2%
COc1cccc2cc(C(N)=O)/c(=N\NC(=O)c3ccccc3)oc12 23.9%
CN(C)CCN(C(=O)C1CCCCC1)c1nc2cc3c(cc2s1)OCO3 14.1%
CCC(Cc1ccccc1)NC(=O)C1CCCCC1 (stereo not given) 6.07%
Cc1cccc(NS(=O)(=O)c2ccc(-c3cnc(C4CC4)o3)cc2)c1 36.7%
NS(=O)(=O)c1ccc(CCNC(=O)CCCn2c(SCC(=O)N3CCCC3)nc3ccsc3c2=O)cc1 8.32%
CC(C)C(=O)Nc1nnc(SCC(=O)N2C(C)CCCC2C)s1 (stereo not given) 17.7%
CCN(CC)S(=O)(=O)c1ccc(Cl)c(C(=O)NC(C)C(c2cccs2)N2CCCC2)c1 (stereo not given) 15.2%
CCOC(=O)c1cnc(Nc2nc3ccccc3o2)nc1CSC(=S)N1CCCCC1 35.3%
CC1(C)CC(=O)c2c(n(S(=O)(=O)c3ccccc3)c3ccc(NS(=O)(=O)c4ccccc4)cc23)C1 19.1%
CC(C)Oc1ccc(/C=N/NC(=O)c2nnn(-c3nonc3N)c2CN(C)C2CCCCC2)cc1 24.6%
Cc1ccc(NC(=S)Nc2ccc(F)cc2)cc1 -13.7%
CC(C)c1ccc(OCC(O)CN2CCN(c3ccccn3)CC2)cc1 (stereo not given) 10.6%
CC(C)OCC(O)CN1CCN(C(c2ccccc2)c2ccccc2)CC1 (stereo not given) 10.4%
NC(N)=Nc1nc(-c2ccccc2)c2cc(Cl)ccc2n1 31.6%
O=C(NC1CCN(C(=S)Nc2ccc(Cl)cc2)CC1)C1CCCCC1 10.8%
COc1ccccc1/C=C/CN1CCC(CO)(Cc2ccccc2)CC1 12.3%
CCN(CCO)C(=S)Nc1cc(C(=O)OC)ccc1C(=O)OC 21.2%
O=C(NCCOCc1ccc(Cl)cc1)c1ncn[nH]1 9.09%
O=C(c1cc(Cl)cc(Cl)c1)N1CCC(=O)N(C(COCc2ccccc2)Cc2ccccc2)CC1 (stereo not given) 7.41%
CC(=O)Nc1ccc(NC(=O)c2ccc3c(c2)C(=O)N(c2ccccc2C)C3=O)cc1 28.9%
COc1ccc(OC)c(/C=N/NC(=O)c2ccc[n+](CC(=O)c3ccccc3)c2)c1 13.3%
COc1ccccc1CNC(=O)C1CCN(c2nc3ccccc3o2)CC1 25.9%
CCc1ccc(C2C(C#N)=C(N)N(N3CCOCC3)C3=C2C(=O)CC(C)(C)C3)s1 (stereo not given) 7.97%
CCC1CCCCN1CCCNC(=O)Cn1nc(-c2ccccc2)ccc1=O (stereo not given) 13.3%
Nc1ccc(C(=O)N2CCN(S(=O)(=O)c3ccc(Cl)cc3)CC2)cc1[N+](=O)[O-] 17.8%
O=C(CN1CCN(S(=O)(=O)c2cc(Cl)ccc2Cl)CC1)c1ccc(O)c(O)c1 22.3%
c1c2c(cc3sc(N4CCCCC4)nc13)OCCO2 34.5%
CC(=O)OCCC(C)C 21.6%
CN(NC(=O)c1ccccc1F)c1nc(C(F)(F)F)nc2ccccc12 36.6%
O=C1/C(=C\c2cccnc2)CN(Cc2ccccc2)C/C1=C\c1cccnc1 19.9%
Cc1ccc(Nc2nc(N3CCOCC3)nc(N3CCOCC3)n2)cc1Cl 33.3%
O=C(O)CCCn1cc(NC(=O)COc2cccc(Cl)c2)cn1 12.9%
O=C(Nc1ccnn1C1CCN(C/C=C/c2ccc(F)cc2)CC1)C1CCCC1 21.9%
COc1ccc2c(C)cc3nnnn3c2c1 17.3%
c1ccc(-n2nnnc2N2CCOCC2)cc1 6.89%
COC(=O)c1ccc(CSc2nnc(N)s2)o1 37.1%
CC(C)Oc1ccc(CN2CCC(n3nccc3NC(=O)c3cccnc3)CC2)cc1 23.4%
CCN1/C(=C/C(=S)Nc2ccccc2)Sc2ccccc21 9.5%
CCN(CC)CCNC(=O)c1ccc(NC(=O)c2cc(-c3ccncc3)nc3ccccc23)cc1 23%
COc1ccc(/C=N/N=C2/C(=O)Nc3ccccc32)cc1O 21.9%
C=CCOC(=O)C1=C[C@@H](c2ccc3c(c2)OCO3)C[C@@H](OCCCCO)O1 28.9%
Cc1cc(C)c(SCCc2ccncc2)c(C)c1 27%
CC1(C)Cc2ccccc2/C(=C/C(=O)c2ccccc2)N1 27.6%
